We go through 26 compounds from PubChem BioAssay (Tox21).

The structures appear in SMILES notation. Unmarked numbers belong to inactive results. Records with an inconclusive call do not appear. Active and inactive are the calls of the source. Unless noted, the call rests on the fitted dose curve; in most records, active means well fitted curve in the direction sought with a large enough effect in the repeat runs; inconclusive means weak or mixed curves; inactive means no such curve, though single readings can be large; an effect the other way counts as inactive or inconclusive.

Assay [1] addresses Acetylcholinesterase (Homo sapiens) (UniProt P22303). The assay is described as follows: Acetylcholinesterase (AChE) small molecule antagonists: fluorescence cell-based qHTS assay (AID 1347398; calls by dose curve; further: nearly all actives have a fitted effect of over 50% in size). The conditions noted are these: Potency: AChE activity. The essentials:
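Cellular AChE inhibition: SH-SY5Y cells treated with test chemical for 30 min at 37 C, then acetylthiocholine hydrolysis followed over 40 min at room temperature via thiocholine-reactive Thiolite Green fluorescence (490/520 nm).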
(In qHTS, concentration-response curves come from the screen itself.)

The target is the same in assay [2]. The assay is described as follows: Acetylcholinesterase (AChE) small molecule antagonists: enzyme-based qHTS assay with human liver microsomes (AID 1347399; calls by dose curve; further: nearly all actives have a fitted effect of over 60% in size). The conditions noted are these: Potency: qHTS inhibition. Summed up: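 Recombinant human AChE (50 mU/mL in the enzyme mix) and human liver microsomes (0.25 mg/mL final) were preincubated with compound and NADPH (0.25 mg/mL final) for 30 min at 37 C. Acetylthiocholine/DTNB was then added; thiocholine was read colorimetrically after 10 min at room temperature.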

Assay [3] deals with Cytochrome P450 2D6 (Homo sapiens) (UniProt P10635). The assay is described as follows: Cytochrome P450 Family 2 Subfamily D Member 6 (CYP2D6) small molecule antagonists: luciferase reporter qHTS assay (AID 1671196). Further: nearly all actives have a fitted effect of over 50% in size. On activity change, negative = inhibition: series mostly up to about 120 µM. Summed up:
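Room-temperature luminescent CYP2D6 activity assay: compound preincubated 10 min with enzyme–substrate mix, NADPH-initiated reaction 1 h, detection reagent 20 min before reading.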
In general terms: Reporter assays use an easily measured gene product as a stand-in for the process of interest.

In assay [4] the target is Cytochrome P450 2C19 (Homo sapiens) (UniProt P33261). The assay is described as follows: Cytochrome P450 Family 2 Subfamily C Member 19 (CYP2C19) small molecule antagonists: luciferase reporter qHTS assay (AID 1671197). Further: nearly all actives have a fitted effect of over 65% in size. On activity change, negative = inhibition: series mostly up to about 120 µM. Summed up:
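First, compounds are pinned into enzyme-substrate mix and held 10 min at room temperature. Second, NADPH regeneration solution is added and plates incubate 1 h at 37C. Third, detection reagent is added and luminescence read after 20 min.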

Assay [5] has as its target Cytochrome P450 2C9 (Homo sapiens) (UniProt P11712). The assay is described as follows: Cytochrome P450 Family 2 Subfamily C Member 9 (CYP2C9) small molecule antagonists: luciferase reporter qHTS assay (AID 1671198). Further: nearly all actives have a fitted effect of over 50% in size. On activity change, negative = inhibition: series mostly up to about 120 µM. The essentials: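 CYP2C9 activity was measured with a P450-Glo proluciferin substrate. Enzyme–substrate mix was held with compound for 10 min at room temperature, then NADPH regeneration solution was added for 1 h at 37C. Luciferin product was read as luminescence.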

Assay [6] concerns the target Cytochrome P450 1A2 (Homo sapiens) (UniProt P05177). The assay is described as follows: Cytochrome P450 Family 1 Subfamily A Member 2 (CYP1A2) small molecule antagonists: luciferase reporter qHTS assay (AID 1671199). Further: nearly all actives have a fitted effect of over 50% in size. On activity change, negative = inhibition: series mostly up to about 120 µM. Summed up:
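Room-temperature CYP1A2 reaction with proluciferin substrate: compounds added from DMSO, 10 min preincubation, NADPH regeneration for 1 h. Luciferin detection reagent then added; luminescence recorded as RLU.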

For assay [7], the target named is Voltage-gated inwardly rectifying potassium channel KCNH2 (Homo sapiens) (UniProt Q12809). The assay is described as follows: Human Ether-a-go-go-Related Gene (hERG) channel small molecule antagonists: fluorescence cell-based qHTS assay (AID 1671200). Further: nearly all actives have a fitted effect of over 50% in size.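 On activity change, negative = inhibition: hERG-expressing U2OS cells given a thallium stimulus after FluxOR II dye loading; series mostly up to about 77 µM.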 Summed up:
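U2OS cells expressing the channel were plated at 1000 cells/well, incubated overnight at 37 C, then loaded with FluxOR II thallium-sensitive dye for 1 h at room temperature in the dark, with a further 10 min at room temperature before stimulation.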
(Block of hERG is tested as a sign of cardiac risk.)

The target of assay [8] is Cytochrome P450 3A4 (Homo sapiens) (UniProt P08684). The assay is described as follows: Cytochrome P450 Family 3 Subfamily A Member 4 (CYP3A4) small molecule antagonists: luciferase reporter qHTS assay (AID 1671201). Further: nearly all actives have a fitted effect of over 50% in size. On activity change, negative = inhibition: series mostly up to about 120 µM. The essentials:
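P450-Glo CYP3A4 system with proluciferin substrate; compounds preincubated 10 min RT with enzyme-substrate mix, then NADPH regeneration added for 1 h RT. Detection reagent 20 min, luminescence read as relative luminescence units.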
On the % scale 0 is the no-effect control and ±100 the full control effect; potency means the concentration at half of the fitted maximal effect.

Sequence of Voltage-gated inwardly rectifying potassium channel KCNH2 (Homo sapiens) (Q12809 whole entry, looked up): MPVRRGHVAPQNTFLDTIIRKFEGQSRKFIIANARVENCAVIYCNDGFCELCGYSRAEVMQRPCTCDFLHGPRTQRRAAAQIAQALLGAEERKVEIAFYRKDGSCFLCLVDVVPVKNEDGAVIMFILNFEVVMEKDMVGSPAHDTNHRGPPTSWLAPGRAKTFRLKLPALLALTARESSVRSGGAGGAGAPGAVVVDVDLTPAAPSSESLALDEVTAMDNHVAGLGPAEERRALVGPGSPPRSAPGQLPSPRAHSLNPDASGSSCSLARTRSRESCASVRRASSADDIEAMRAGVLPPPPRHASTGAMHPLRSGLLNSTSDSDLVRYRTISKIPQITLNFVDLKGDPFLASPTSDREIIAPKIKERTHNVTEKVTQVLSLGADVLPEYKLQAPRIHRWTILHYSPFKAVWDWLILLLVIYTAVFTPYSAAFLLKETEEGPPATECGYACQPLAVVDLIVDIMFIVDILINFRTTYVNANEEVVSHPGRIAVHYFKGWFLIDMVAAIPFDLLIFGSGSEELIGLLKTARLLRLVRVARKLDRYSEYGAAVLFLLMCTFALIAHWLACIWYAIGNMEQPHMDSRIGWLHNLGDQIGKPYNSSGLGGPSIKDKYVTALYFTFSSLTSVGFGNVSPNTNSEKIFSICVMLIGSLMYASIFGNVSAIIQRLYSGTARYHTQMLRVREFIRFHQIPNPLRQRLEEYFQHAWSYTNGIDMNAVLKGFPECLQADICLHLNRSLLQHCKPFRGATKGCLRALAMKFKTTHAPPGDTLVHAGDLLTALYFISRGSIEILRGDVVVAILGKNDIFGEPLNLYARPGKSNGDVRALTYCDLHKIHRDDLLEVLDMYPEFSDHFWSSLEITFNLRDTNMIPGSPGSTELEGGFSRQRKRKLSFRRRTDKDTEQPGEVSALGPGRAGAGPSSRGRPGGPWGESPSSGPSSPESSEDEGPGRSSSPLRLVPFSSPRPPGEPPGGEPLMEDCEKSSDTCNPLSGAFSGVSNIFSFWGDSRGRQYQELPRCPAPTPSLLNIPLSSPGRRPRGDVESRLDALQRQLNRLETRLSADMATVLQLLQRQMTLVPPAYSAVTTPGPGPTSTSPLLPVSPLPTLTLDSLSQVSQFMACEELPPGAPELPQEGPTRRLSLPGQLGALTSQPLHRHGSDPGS
Sequence of Cytochrome P450 2D6 (Homo sapiens) (P10635 whole entry, looked up): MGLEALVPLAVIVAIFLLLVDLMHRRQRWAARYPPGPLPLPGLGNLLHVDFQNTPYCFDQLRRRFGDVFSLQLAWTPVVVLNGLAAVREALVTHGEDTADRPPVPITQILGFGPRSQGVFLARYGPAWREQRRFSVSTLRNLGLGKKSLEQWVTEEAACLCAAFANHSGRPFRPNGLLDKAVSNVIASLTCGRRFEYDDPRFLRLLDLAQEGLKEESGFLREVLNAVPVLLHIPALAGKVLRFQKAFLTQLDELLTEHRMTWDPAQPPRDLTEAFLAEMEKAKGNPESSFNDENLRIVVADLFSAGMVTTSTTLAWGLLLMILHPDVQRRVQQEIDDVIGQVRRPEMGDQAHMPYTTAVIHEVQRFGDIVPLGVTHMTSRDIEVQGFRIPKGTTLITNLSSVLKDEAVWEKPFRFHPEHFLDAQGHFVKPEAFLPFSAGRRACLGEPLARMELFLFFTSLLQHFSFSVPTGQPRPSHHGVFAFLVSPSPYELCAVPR
Sequence of Cytochrome P450 3A4 (Homo sapiens) (P08684 whole entry, looked up): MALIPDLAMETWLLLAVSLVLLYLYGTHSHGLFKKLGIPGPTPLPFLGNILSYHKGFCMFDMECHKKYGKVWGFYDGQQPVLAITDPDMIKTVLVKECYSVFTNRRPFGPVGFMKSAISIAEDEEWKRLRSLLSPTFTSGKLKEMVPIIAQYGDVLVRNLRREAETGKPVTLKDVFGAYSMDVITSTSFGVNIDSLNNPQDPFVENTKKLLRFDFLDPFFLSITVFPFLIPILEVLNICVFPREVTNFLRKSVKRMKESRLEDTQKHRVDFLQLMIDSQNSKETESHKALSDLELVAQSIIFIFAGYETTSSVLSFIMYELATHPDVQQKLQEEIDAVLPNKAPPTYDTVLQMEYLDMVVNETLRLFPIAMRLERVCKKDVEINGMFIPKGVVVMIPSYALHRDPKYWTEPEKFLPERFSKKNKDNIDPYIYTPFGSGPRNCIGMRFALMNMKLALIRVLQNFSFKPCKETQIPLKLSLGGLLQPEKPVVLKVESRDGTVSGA
Sequence of Cytochrome P450 1A2 (Homo sapiens) (P05177 whole entry, looked up): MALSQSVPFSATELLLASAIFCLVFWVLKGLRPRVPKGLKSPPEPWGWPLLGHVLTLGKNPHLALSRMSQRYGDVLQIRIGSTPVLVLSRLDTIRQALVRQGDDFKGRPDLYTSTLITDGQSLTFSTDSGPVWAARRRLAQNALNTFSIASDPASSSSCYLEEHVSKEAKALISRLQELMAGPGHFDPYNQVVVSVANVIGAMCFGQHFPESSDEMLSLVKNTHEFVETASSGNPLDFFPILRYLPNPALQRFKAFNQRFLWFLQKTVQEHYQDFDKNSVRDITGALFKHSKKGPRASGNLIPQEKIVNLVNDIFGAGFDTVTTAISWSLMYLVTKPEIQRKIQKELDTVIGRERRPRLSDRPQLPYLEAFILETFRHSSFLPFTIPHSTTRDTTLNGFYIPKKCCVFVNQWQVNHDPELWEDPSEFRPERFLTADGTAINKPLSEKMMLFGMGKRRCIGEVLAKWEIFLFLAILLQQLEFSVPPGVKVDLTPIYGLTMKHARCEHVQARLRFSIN
Sequence of Cytochrome P450 2C9 (Homo sapiens) (P11712 whole entry, looked up): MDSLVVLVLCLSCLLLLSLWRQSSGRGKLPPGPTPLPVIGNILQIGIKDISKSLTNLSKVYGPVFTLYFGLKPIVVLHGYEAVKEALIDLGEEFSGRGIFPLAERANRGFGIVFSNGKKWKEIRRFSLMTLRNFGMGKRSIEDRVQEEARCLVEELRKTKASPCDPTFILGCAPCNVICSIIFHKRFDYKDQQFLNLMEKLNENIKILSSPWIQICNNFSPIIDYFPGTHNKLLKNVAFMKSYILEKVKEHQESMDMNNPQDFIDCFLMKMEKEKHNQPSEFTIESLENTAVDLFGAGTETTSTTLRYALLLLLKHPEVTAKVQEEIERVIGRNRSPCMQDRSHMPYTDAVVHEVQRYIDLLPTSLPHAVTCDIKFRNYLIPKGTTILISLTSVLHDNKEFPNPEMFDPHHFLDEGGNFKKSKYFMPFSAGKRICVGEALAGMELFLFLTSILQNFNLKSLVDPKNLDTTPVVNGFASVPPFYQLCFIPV
Sequence of Acetylcholinesterase (Homo sapiens) (P22303 whole entry, looked up): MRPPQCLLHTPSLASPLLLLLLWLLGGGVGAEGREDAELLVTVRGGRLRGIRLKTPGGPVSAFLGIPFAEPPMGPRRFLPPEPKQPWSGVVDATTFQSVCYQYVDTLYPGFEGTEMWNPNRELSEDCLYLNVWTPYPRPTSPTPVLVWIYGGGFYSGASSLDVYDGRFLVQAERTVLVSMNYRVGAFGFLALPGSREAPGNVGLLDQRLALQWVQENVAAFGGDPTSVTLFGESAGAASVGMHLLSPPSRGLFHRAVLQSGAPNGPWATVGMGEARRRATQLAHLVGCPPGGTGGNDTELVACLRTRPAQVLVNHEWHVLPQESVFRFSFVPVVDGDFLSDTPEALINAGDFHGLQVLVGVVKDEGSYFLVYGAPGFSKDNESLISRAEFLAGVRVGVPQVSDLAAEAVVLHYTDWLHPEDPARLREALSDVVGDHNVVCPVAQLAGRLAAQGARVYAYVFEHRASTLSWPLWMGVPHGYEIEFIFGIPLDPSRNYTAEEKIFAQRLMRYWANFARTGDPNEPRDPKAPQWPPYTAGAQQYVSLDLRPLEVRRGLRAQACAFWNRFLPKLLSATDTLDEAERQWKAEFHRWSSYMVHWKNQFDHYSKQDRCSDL
Sequence of Cytochrome P450 2C19 (Homo sapiens) (P33261 whole entry, looked up): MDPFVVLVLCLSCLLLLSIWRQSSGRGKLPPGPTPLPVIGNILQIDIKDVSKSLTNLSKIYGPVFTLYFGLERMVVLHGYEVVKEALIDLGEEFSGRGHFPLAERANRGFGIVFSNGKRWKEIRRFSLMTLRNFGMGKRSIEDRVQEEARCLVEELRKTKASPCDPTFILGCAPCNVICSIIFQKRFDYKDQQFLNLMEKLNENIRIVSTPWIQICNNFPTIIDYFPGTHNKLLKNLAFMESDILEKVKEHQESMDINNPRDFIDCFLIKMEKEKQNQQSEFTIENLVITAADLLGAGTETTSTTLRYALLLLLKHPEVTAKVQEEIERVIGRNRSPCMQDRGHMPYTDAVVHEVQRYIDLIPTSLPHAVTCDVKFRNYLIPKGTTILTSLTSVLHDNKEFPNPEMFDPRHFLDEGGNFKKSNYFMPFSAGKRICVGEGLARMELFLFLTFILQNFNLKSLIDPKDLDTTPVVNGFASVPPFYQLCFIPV

As for `Nc1n[nH]c(N)n1`, the Potency entry in assay [1], in assay [2], in assay [3], in assay [4], in assay [5] and in assay [7] was “inactive” each time. In addition, the Potency in assay [6] was 64.4 µM (active).

As for `CCN(CC)CCOC(=O)C(C)(c1ccccc1)c1ccccc1`, the Potency entry in assay [1], in assay [2] and in assay [6] was “inactive” each time. Further, the Potency is 1.55 µM (active) in assay [3], 3.89 µM (active) in assay [4], 12.3 µM (active) in assay [5] and 10.7 µM (active) in assay [7].

As to `ClC(Cl)Br`, the Potency entry in assay [1], in assay [2], in assay [3], in assay [4], in assay [5] and in assay [6] was “inactive” in each case. Further, the Potency entry in assay [7] and in assay [8] was “inactive” in each case.

With `CC(=O)[C@H]1CC[C@H]2[C@@H]3CC[C@H]4C[C@H](O)CC[C@]4(C)[C@H]3C(=O)C[C@]12C`, the Potency entry in assay [1] and in assay [2] was “inactive” each time.

`CS(=O)(=O)c1cc(C(F)(F)F)ccc1C(=O)c1cnoc1C1CC1`: the Potency result in assay [1], in assay [2], in assay [3], in assay [7] and in assay [8] was “inactive” in each case. The Potency is 56.4 µM (active) in assay [4], 1.59 µM (active) in assay [5] and 35.6 µM (active) in assay [6].

For `CCN(CC)C(C)C(=O)c1ccccc1` (stereo unspecified), the Potency result in assay [1], in assay [2], in assay [4], in assay [5], in assay [6] and in assay [7] was “inactive” in each case. Further, the Potency entry in assay [8] is “inactive”. In addition, the Potency in assay [3] is 19.5 µM (active).

As to `CC(=O)CC(c1ccc(Cl)cc1)c1c(O)c2ccccc2oc1=O` (stereo unspecified), the Potency entry in assay [1], in assay [2], in assay [3], in assay [4], in assay [6] and in assay [7] was “inactive” each time. In addition, the Potency entry in assay [8] is “inactive”. Further, the Potency in assay [5] was 11.8 µM (active).

For the compound `CCOC(=O)N(C)C(=O)CSP(=S)(OCC)OCC`, the Potency entry in assay [1], in assay [2] and in assay [7] was “inactive” each time. Besides, the Potency in assay [3] is 28.3 µM (active); in assay [4], 0.126 µM (active); in assay [5] it was 0.71 µM (active); in assay [6] it was 3.17 µM (active); in assay [8], 2.24 µM (active).

Consider `COc1cccc(C(=O)NN(C(=O)c2cc(C)cc(C)c2)C(C)(C)C)c1C`, for which the Potency entry in assay [1], in assay [2], in assay [6] and in assay [7] was “inactive” in each case. Further, the Potency was 39.9 µM (active) in assay [3], 3.56 µM (active) in assay [4], 17.8 µM (active) in assay [5] and 0.71 µM (active) in assay [8].

For `ClC(Cl)(Cl)C(Cl)(Cl)Cl`, the Potency entry in assay [1], in assay [2], in assay [3], in assay [4], in assay [5] and in assay [6] was “inactive” in each case. Besides, the Potency result in assay [7] and in assay [8] was “inactive” throughout.

Take `CCOP(=S)(OCC)Oc1ncn(-c2ccccc2)n1`: the Potency is 35.6 µM (active) in assay [1]; 3.17 µM (active) in assay [2]; 1 µM (active) in assay [4]; 0.502 µM (active) in assay [5]; 1.78 µM (active) in assay [6]; 2.52 µM (active) in assay [8]. For the same compound, the Potency result in assay [3] and in assay [7] was “inactive” in each case.

Consider `N#Cc1ccncc1`, for which the Potency entry in assay [1], in assay [2], in assay [3], in assay [4], in assay [5] and in assay [6] was “inactive” throughout. For the same compound, the Potency result in assay [7] and in assay [8] was “inactive” each time.

As to `CC1=C(C(=O)O)N2C(=O)[C@@H](N)[C@H]2SC1`, the activity change, negative = inhibition is 0.138% [at 23.8 µM] in assay [1]; 2.02% [at 23.6 µM] in assay [2]; -15.2% [at 23.6 µM] in assay [3]; -10.3% [at 23.6 µM] in assay [4]; 5.86% [at 23.6 µM] in assay [5]; 13% [at 23.6 µM] in assay [6]. Besides, the activity change, negative = inhibition in assay [7] was 3.94% [at 15.8 µM]; in assay [8], 11.3% [at 23.6 µM].

As for `C=CCC1=C(C)[C@@H](OC(=O)[C@@H]2[C@@H](C=C(C)C)C2(C)C)CC1=O`, the Potency entry in assay [1] and in assay [2] was “inactive” each time. In addition, the Potency is 35.6 µM (active) in assay [3]; 6.33 µM (active) in assay [4]; 12.6 µM (active) in assay [5]; 28.3 µM (active) in assay [6]; 21.9 µM (active) in assay [7].

Consider `CCOP(=S)(OCC)SCSc1ccc(Cl)cc1`, for which the Potency result in assay [1], in assay [2] and in assay [7] was “inactive” in each case. The Potency in assay [3] is 11.2 µM (active); in assay [4], 0.502 µM (active); in assay [5], 1 µM (active); in assay [6] it was 8.94 µM (active).

As for `COCC(=O)N(c1c(C)cccc1C)N1CCOC1=O`, the Potency entry in assay [1], in assay [2], in assay [3], in assay [5], in assay [6] and in assay [7] was “inactive” throughout. Besides, in assay [8], the Potency entry is “inactive”. Besides, the Potency in assay [4] is 79.6 µM (active).

As for `Fc1ccc(C2(Cn3cncn3)OC2c2ccccc2Cl)cc1` (stereo unspecified), the Potency entry in assay [1], in assay [2] and in assay [7] was “inactive” each time. Besides, the Potency was 39.9 µM (active) in assay [3]; 0.252 µM (active) in assay [4]; 5.64 µM (active) in assay [5]; 5.03 µM (active) in assay [6]; 0.894 µM (active) in assay [8].

As for `CC(C=O)Cc1ccc2c(c1)OCO2` (stereo unspecified), the Potency entry in assay [1], in assay [2] and in assay [7] was “inactive” in each case. Moreover, the Potency in assay [3] was 63.3 µM (active); in assay [4], 20 µM (active); in assay [5], 15.9 µM (active); in assay [6], 6.33 µM (active); in assay [8], 11.2 µM (active).

For the compound `CCCSC(=O)N(CCC)CCC`, the Potency result in assay [1], in assay [2], in assay [3], in assay [4], in assay [5] and in assay [6] was “inactive” each time. In addition, the Potency entry in assay [7] and in assay [8] was “inactive” in each case.

As to `CC(CCc1ccccc1)NC(C)C(O)c1ccc(O)cc1` (stereo unspecified), the Potency result in assay [1], in assay [2], in assay [5] and in assay [8] was “inactive” in each case. For the same compound, the Potency in assay [3] is 0.436 µM (active); in assay [4], 9.77 µM (active); in assay [6] it was 15.5 µM (active); in assay [7], 4.77 µM (active).

For `CC(C)(C)C(=O)C(Oc1ccc(Cl)cc1)n1cncn1` (stereo unspecified), the Potency result in assay [1], in assay [2], in assay [3] and in assay [7] was “inactive” each time. The Potency in assay [4] is 3.17 µM (active); in assay [5], 12.6 µM (active); in assay [6], 35.5 µM (active); in assay [8], 0.399 µM (active).

In the case of `O=C(Nc1ccccc1)c1ccccc1I`, the Potency entry in assay [1], in assay [2] and in assay [7] was “inactive” throughout. The Potency was 35.6 µM (active) in assay [3]; 22.4 µM (active) in assay [4]; 39.9 µM (active) in assay [5]; 20 µM (active) in assay [6]; 15.9 µM (active) in assay [8].

On to `CC1COC2(c3ccccc3Cl)c3cc(Cl)ccc3NC(=O)CN12` (stereo unspecified), for which the Potency entry in assay [1], in assay [2] and in assay [6] was “inactive” each time. For the same compound, the figures for the Potency in assay [3], in assay [4] and in assay [5] were 15.5 µM (active), 4.36 µM (active) and 27.5 µM (active), respectively.

Take `C[N+](C)=CCl`: the Potency entry in assay [1], in assay [2], in assay [3], in assay [4], in assay [5] and in assay [6] was “inactive” in each case. In addition, the Potency result in assay [7] and in assay [8] was “inactive” in each case.

As to `OCCSCSCCO`, the Potency entry in assay [1], in assay [2], in assay [3], in assay [4], in assay [5] and in assay [6] was “inactive” each time. In addition, the Potency result in assay [7] and in assay [8] was “inactive” throughout.

With `O=C1OC(=O)C2C1C1(Cl)C(Cl)=C(Cl)C2(Cl)C1(Cl)Cl` (stereo unspecified), the Potency result in assay [1], in assay [2], in assay [3], in assay [4], in assay [5] and in assay [6] was “inactive” each time. The Potency result in assay [7] and in assay [8] was “inactive” throughout.
